Measurements taken from publication PMC8384837, “Expanding the binding specificity for RNA recognition by a PUF domain”.

How the values were obtained:
Test in all cases: yeast three-hybrid, YBZ-1, SC-Leu-His + 0.5 mM 3-AT, 4 days
Settings in all cases: tags: N-Gal4 AD-HA kept; label: inside an RPR1-promoter hybrid RNA with tandem MS2 sites; ssRNA
PUM1 PUF domain R4-AMV = PUM1 PUF domain R4-AMV (Homo sapiens, UniProt Q14671 828-1176, N971A;H972M;Q975V)
How it was run: (§1)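 Repeat regions from input (SC-Leu) and selection (SC-Leu-His + 0.5 mM 3-AT) plates were PCR-amplified and Illumina-sequenced after four days of growth. The cells were strain YBZ-1 with a LexA–MS2 coat fusion and a HIS3 reporter, co-expressing Pumilio-1 PUF domain libraries and matching RNA elements from a centromeric plasmid. The interaction score is the log change in variant frequency from input to selection, taken in log2 with a pseudocount of 1 for absent variants.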

PUM1 PUF domain R5-HRM = PUM1 PUF domain R5-HRM (Homo sapiens, UniProt Q14671 828-1176, C1007H;Q1011M)
How it was run: as §1

PUM1 PUF domain R8-MWR = PUM1 PUF domain R8-MWR (Homo sapiens, UniProt Q14671 828-1176, N1122M;Y1123W;Q1126R)
How it was run: as §1

PUM1 PUF domain R5-LYM = PUM1 PUF domain R5-LYM (Homo sapiens, UniProt Q14671 828-1176, C1007L;R1008Y;Q1011M)
How it was run: as §1

PUM1 PUF domain R3-RTR = PUM1 PUF domain R3-RTR (Homo sapiens, UniProt Q14671 828-1176, C935R;R936T;Q939R)
How it was run: as §1

PUM1 PUF domain R8-HWR = PUM1 PUF domain R8-HWR (Homo sapiens, UniProt Q14671 828-1176, N1122H;Y1123W;Q1126R)
How it was run: as §1

PUM1 PUF domain R8-PYS = PUM1 PUF domain R8-PYS (Homo sapiens, UniProt Q14671 828-1176, N1122P;Q1126S)
How it was run: as §1

PUM1 PUF domain R2-LWY = PUM1 PUF domain R2-LWY (Homo sapiens, UniProt Q14671 828-1176, N899L;Y900W;Q903Y)
How it was run: as §1

PUM1 PUF domain R4-AMV, sequence (Q14671 828-1176 N971A/H972M/Q975V): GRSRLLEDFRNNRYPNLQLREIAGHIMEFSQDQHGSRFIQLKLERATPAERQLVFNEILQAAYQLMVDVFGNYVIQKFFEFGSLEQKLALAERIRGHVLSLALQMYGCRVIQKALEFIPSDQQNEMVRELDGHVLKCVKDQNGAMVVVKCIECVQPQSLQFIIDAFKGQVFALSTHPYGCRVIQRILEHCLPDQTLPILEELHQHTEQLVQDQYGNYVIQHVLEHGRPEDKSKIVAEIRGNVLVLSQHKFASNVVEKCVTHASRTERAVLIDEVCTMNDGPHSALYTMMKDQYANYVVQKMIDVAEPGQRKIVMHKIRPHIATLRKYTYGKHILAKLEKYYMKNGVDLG
PUM1 PUF domain R8-MWR, sequence (Q14671 828-1176 N1122M/Y1123W/Q1126R): as the sequence (Q14671 828-1176 N971A/H972M/Q975V) above, with A144N, M145H, V148Q, N295M, Y296W, Q299R counted along it
PUM1 PUF domain R5-HRM, sequence (Q14671 828-1176 C1007H/Q1011M): as the sequence (Q14671 828-1176 N971A/H972M/Q975V) above, with A144N, M145H, V148Q, C180H, Q184M counted along it
PUM1 PUF domain R3-RTR, sequence (Q14671 828-1176 C935R/R936T/Q939R): as the sequence (Q14671 828-1176 N971A/H972M/Q975V) above, with C108R, R109T, Q112R, A144N, M145H, V148Q counted along it
PUM1 PUF domain R8-PYS, sequence (Q14671 828-1176 N1122P/Q1126S): as the sequence (Q14671 828-1176 N971A/H972M/Q975V) above, with A144N, M145H, V148Q, N295P, Q299S counted along it
PUM1 PUF domain R5-LYM, sequence (Q14671 828-1176 C1007L/R1008Y/Q1011M): as the sequence (Q14671 828-1176 N971A/H972M/Q975V) above, with A144N, M145H, V148Q, C180L, R181Y, Q184M counted along it
PUM1 PUF domain R2-LWY, sequence (Q14671 828-1176 N899L/Y900W/Q903Y): as the sequence (Q14671 828-1176 N971A/H972M/Q975V) above, with N72L, Y73W, Q76Y, A144N, M145H, V148Q counted along it
PUM1 PUF domain R8-HWR, sequence (Q14671 828-1176 N1122H/Y1123W/Q1126R): as the sequence (Q14671 828-1176 N971A/H972M/Q975V) above, with A144N, M145H, V148Q, N295H, Y296W, Q299R counted along it

In the case of “GGCUAGAACUAGUGGAUCCCCCGGCGCCCGGCGGCUCGAGCCCGGGUAAGUGUAUAUAGUCUGCAUGCCGCCGGGCGCCAUGCCUGCAGGUCGACUCUAGAAAACAUG”, the binding signal (PUM1 PUF domain R4-AMV) is reported as 1.51 log2 enrichment (interaction score).

With “GGCUAGAACUAGUGGAUCCCCCGGCGCCCGGCGGCUCGAGCCCGGGUAAGUGUAAAUAGUCUGCAUGCCGCCGGGCGCCAUGCCUGCAGGUCGACUCUAGAAAACAUG” the binding signal (PUM1 PUF domain R5-HRM) was 1.49 log2 enrichment (interaction score), the binding signal (PUM1 PUF domain R8-MWR) was 4.37 log2 enrichment (interaction score) and the binding signal (PUM1 PUF domain R5-LYM) was 2.36 log2 enrichment (interaction score). For the same sequence, the binding signal (PUM1 PUF domain R3-RTR) was 0.19 log2 enrichment (interaction score) and the binding signal (PUM1 PUF domain R4-AMV) was 3.03 log2 enrichment (interaction score).

In the case of “GGCUAGAACUAGUGGAUCCCCCGGCGCCCGGCGGCUCGAGCCCGGGUAAGUGUACAUAGUCUGCAUGCCGCCGGGCGCCAUGCCUGCAGGUCGACUCUAGAAAACAUG”, the binding signal (PUM1 PUF domain R4-AMV) is reported as 1.83 log2 enrichment (interaction score).

In the case of “GGCUAGAACUAGUGGAUCCCCCGGCGCCCGGCGGCUCGAGCCCGGGUAAGCGUAAAUAGUCUGCAUGCCGCCGGGCGCCAUGCCUGCAGGUCGACUCUAGAAAACAUG”, the binding signal (PUM1 PUF domain R8-MWR) is reported as 4.99 log2 enrichment (interaction score), the binding signal (PUM1 PUF domain R8-HWR) is reported as 7.03 log2 enrichment (interaction score) and the binding signal (PUM1 PUF domain R8-PYS) is reported as 3.23 log2 enrichment (interaction score).

In the case of “GGCUAGAACUAGUGGAUCCCCCGGCGCCCGGCGGCUCGAGCCCGGGUAAGUGUAAGUAGUCUGCAUGCCGCCGGGCGCCAUGCCUGCAGGUCGACUCUAGAAAACAUG”, the binding signal (PUM1 PUF domain R3-RTR) is reported as 1.03 log2 enrichment (interaction score).

“GGCUAGAACUAGUGGAUCCCCCGGCGCCCGGCGGCUCGAGCCCGGGUAAGUGUAAAAAGUCUGCAUGCCGCCGGGCGCCAUGCCUGCAGGUCGACUCUAGAAAACAUG” was tested, and the binding signal (PUM1 PUF domain R2-LWY) was 8.01 log2 enrichment (interaction score).

In the case of “GGCUAGAACUAGUGGAUCCCCCGGCGCCCGGCGGCUCGAGCCCGGGUAAGGGUAAAUAGUCUGCAUGCCGCCGGGCGCCAUGCCUGCAGGUCGACUCUAGAAAACAUG”, the binding signal (PUM1 PUF domain R8-MWR) is reported as 2.37 log2 enrichment (interaction score).

In the case of “GGCUAGAACUAGUGGAUCCCCCGGCGCCCGGCGGCUCGAGCCCGGGUAAGUGUUAAUAGUCUGCAUGCCGCCGGGCGCCAUGCCUGCAGGUCGACUCUAGAAAACAUG”, the binding signal (PUM1 PUF domain R5-HRM) is reported as 4.33 log2 enrichment (interaction score).
